Data as given in ChEMBL document CHEMBL3433997, “St. Jude Leishmania screening dataset” (2016).

target: Solute carrier family 2, facilitated glucose transporter member 1 (Homo sapiens) (UniProt P11166); assay: ST_JUDE_LEISH: Cytotoxicity at 2uM final concentration against transgenic Leishmania Mexicana promastigotes LmGLUT1 that are glucose transport deficient and complemented with the human glucose transporter GLUT1. Activity is measured by DNA content using SYBR green in vitro; format: functional
Sequence (P11166 whole entry): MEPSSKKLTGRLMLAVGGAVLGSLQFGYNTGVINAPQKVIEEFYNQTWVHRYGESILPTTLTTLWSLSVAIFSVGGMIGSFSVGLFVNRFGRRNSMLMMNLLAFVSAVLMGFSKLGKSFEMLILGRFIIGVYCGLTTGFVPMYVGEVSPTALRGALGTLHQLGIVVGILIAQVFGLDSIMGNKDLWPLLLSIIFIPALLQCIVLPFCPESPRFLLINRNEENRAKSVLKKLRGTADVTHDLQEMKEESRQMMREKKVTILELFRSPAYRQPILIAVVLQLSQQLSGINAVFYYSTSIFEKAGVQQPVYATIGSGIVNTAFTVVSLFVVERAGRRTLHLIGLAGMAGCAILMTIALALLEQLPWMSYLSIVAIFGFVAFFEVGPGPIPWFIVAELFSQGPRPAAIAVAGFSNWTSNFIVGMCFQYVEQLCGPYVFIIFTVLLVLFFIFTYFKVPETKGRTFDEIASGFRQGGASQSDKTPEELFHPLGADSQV

Row | SMILES | inhibition [%]
1 | CC(=O)Nc1ccc(S(=O)(=O)Nc2ccc(Nc3nc(C)cc(N(C)C)n3)cc2)cc1 | -1.06
2 | OC(CNC1CCCCC1)Cn1c2ccccc2c2ccccc21 (stereo not given) | 9.36
3 | COc1ccc(-c2csc(NC(=O)CCC(=O)O)n2)cc1OC | 0.77
4 | CCOC(=O)/C(=N\OC(C)(C)C(=O)NCc1ccc(O)c(O)c1)c1csc(NC(c2ccccc2)(c2ccccc2)c2ccccc2)n1 | -2.31
5 | CCc1ccc(Cc2cnc3nc(N)nc(N)c3c2C)cc1 | 8.4
6 | CC(C)Nc1nc(NCCc2c[nH]cn2)nc(NCc2ccc(Cl)c(Cl)c2)n1 | 3.82
7 | COc1cccc(Cc2c(C)nc3nc(N)nc(N)c3c2C)c1 | -0.08
8 | O=C(/C=C/c1ccccc1Cl)Nc1ccc(Br)c(OCCN2CCC(O)(c3ccccc3)CC2)c1 | 2.66
9 | CC(=O)Nc1ccc(OCCN(Cc2ccccc2C(F)(F)F)c2ccc(C#N)c(C(F)(F)F)c2)cc1 | 18.7
10 | COCCN(CCOC)c1ncc(-c2ccsc2)c(-c2nc(C)c(C)s2)n1 | -1.28
11 | O=C(/C=C/c1ccc(Cl)c(Cl)c1)NCCCCCN1CCCN(C(=O)Nc2ccc(F)c(Cl)c2)CC1 | 1.23
12 | O=C(NCCCCN1CCC(c2cccc3ccccc23)CC1)c1ccc(-c2ccc(C(F)(F)F)cn2)cc1 | 2.62
13 | CC(C)c1ncc(-c2ccncc2)c(C2CCC(CNC(=O)c3cccnc3)CC2)n1 (stereo not given) | 3.2
14 | CCCCCCCN1CCC(CC(=O)Nc2ccnc3ccc(OC)cc23)C(CC)C1 (stereo not given) | -2.12
15 | O=C(NCCOc1ccccc1)[C@H](Cc1ccccc1)Nc1ccnc(NCC2CCCCC2)n1 | 2.23
16 | Cc1cnc(C(=O)Nc2cccc(-c3cccc(-c4nc5cc(F)ccc5[nH]4)c3)c2)cn1 | 8.32
17 | Oc1ccc(CN2CCC(NCc3cccc4ccccc34)CC2)cc1 | 12.4
18 | CC1c2cccc(O)c2CCN1CCc1ccc(Cl)c(Cl)c1 (stereo not given) | 12.5
19 | CC(=O)Nc1cccc(-c2cnc(N)c3cc(-c4ccc5c(c4)OCO5)ccc23)c1 | 7.5
20 | O=C(Nc1ccc2c(c1)CCN(C1CCC1)CC2)c1ccc(-c2cn3ccccc3n2)cc1 | 3.01

Row | SMILES | inhibition [%]
21 | Cc1c[nH]c2cc(/C=C/C(=O)NC3CCC(CCN4CCc5ccc(C#N)cc5CC4)CC3)ccc12 (stereo not given) | 2.72
22 | CN1CCCC(CN2CCN(Cc3cccc(-c4ccc(-c5nc6cc(C(F)(F)F)ccc6[nH]5)cc4)c3)CC2)C1 (stereo not given) | 1.06
23 | COc1cccc(C2(c3cccc(OC)c3)N=C(N)N(CCCc3ccccc3)C2=O)c1 | -0.49
24 | O=C(NCCc1ccc(Cl)c(Cl)c1)[C@@H]1CCCN1C(=O)c1ccc(O)c(-c2cccc(C(F)(F)F)c2)c1 | 1.34
25 | CN(C)CCCOc1cccc(CCNCc2cccc(Oc3ccc(Cl)cc3)c2)c1 | 2.64
26 | Cc1cc(C)c2c(c1)C(=NO)CCN2 | -1.86
27 | O=C(Nc1ccc(CN2CCCCC2)cc1)c1ccc(COc2ccc([N+](=O)[O-])cc2)o1 | 4.55
28 | COc1cc2c(OC)cccc2cc1CNCCCCCCNCc1cc2cccc(OC)c2cc1OC | 0.11
29 | CN(C(=O)c1ccccc1)C1c2cc(C#N)ccc2OC(C)(C)C1O (stereo not given) | 0.42
30 | O=C(NC1CC1)c1ccc(N2CCC(Cc3ccccc3)CC2)c([N+](=O)[O-])c1 | 0.6
31 | Oc1cc(NC[C@@H]2CCC[C@@H]2NCc2ccc(Cl)c(Cl)c2)nc2ccccc12 | 9.21
32 | O=C(O)C1CC(=O)N(c2ccc(Cl)cc2)C1 (stereo not given) | -1.68
33 | NC(=O)c1cccc(CN2Cc3ccccc3OC3(CCN(Cc4c[nH]c5cnccc45)CC3)C2)c1 | 0.63
34 | O=C(NCCN1CCCC1)c1cccc(Nc2nccc(Nc3ccc(Oc4ccccc4)cc3)n2)c1 | 2.86
35 | O=C(Nc1ccccc1Cl)N(Cc1cc(Cl)cc(Cl)c1)CC(O)COc1ccc(Cl)c(F)c1 (stereo not given) | 2.94
36 | CCN1CCc2nc3ccccc3c(C(=O)Nc3ccc(C#N)cc3)c2C1 | -0.12
37 | CC1(C)N=C(N)N=C(N)N1c1cc(Cl)c(Cl)cc1Cl | -2.58
38 | CN1CC[C@@H](Oc2cc(Nc3nc(-c4ccc(C#N)cc4)cs3)ccc2Cl)C1 | 5.3
39 | Cc1cccc2nc(-c3ccc(-c4cccc(CN5CCN(CCN6CCOCC6)CC5)c4)s3)[nH]c12 | 0.45
40 | Cc1nc(N)nc(N)c1CCCOc1ccccc1Cl | 13.2
